Reference: the supplement of paper PMC10849652
The full data set covers some 8,800 targets. This sample favours those with a hit. About 0.5% of all pairs of compound and target were hits.

Legend:
Experiment in all cases: log2 fold change, soluble protein after heating vs DMSO (PISA); higher = thermal stabilisation; K562 lysate, 10 uM; active = over 0.2 and 3.5 SD of the protein, either way, in both replicates (recomputed)
[1] = compound: C=CC(=O)N1CCC[C@@H](n2nc(-c3ccc(Oc4ccccc4)cc3)c3c(N)ncnc32)C1 [ibrutinib]
In short: (§1)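 The values are log-two fold changes in thermal stability compared with solvent controls and come from duplicates. They were obtained by TMTpro 16plex LC-MS/MS, with channel sums equalised, on the supernatant after 21,000xg for 90 min. That supernatant came from crude K562 extract at 1 mg/mL protein treated with 10 μM compound for 30 min, heated for 3 min across 48°C-58°C, pooled and brought to 0.5% NP-40 at 4°C.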

[2] = compound: CC(=O)c1cnc2ccc(-c3cc(Cl)c(O)c(Cl)c3)nc2c1N[C@H]1CC[C@H](CN(C)C)CC1
In short: as §1

[3] = compound: CC(C)(C)Cn1c(N)nc2ccc(-c3[nH]c(C(C)(C)C)nc3-c3ccc(F)cc3)nc21 [ralimetinib]
In short: as §1

[4] = compound: CC(C)(O)CC(=O)NCCn1ccc2ncnc(Nc3ccc(Oc4cccc(C(F)(F)F)c4)c(Cl)c3)c21
In short: as §1

[5] = compound: CC(C)C1=C2N=C(C=C(N2N=C1)NCC3=CC=CC=C3)NCCCCCCN
In short: as §1

[6] = compound: CC1=C(C(CC(=O)N1)C2=CC=C(C=C2)C(F)(F)F)C(=O)NC3=C(C=C4C(=C3)C=NN4)F
In short: as §1

[7] = compound: CC1=C(C2=C(C=C1)C(=O)C3=CC=CC=C3N2CCCN)C
In short: as §1

[8] = compound: CC1=C(C=C(C=C1)NC(=O)C2=CC(=CC=C2)C(C)(C)C#N)NC3=CC4=C(C=C3)N=CN(C4=O)C
In short: as §1

[9] = compound: CC1=C(C=C(C=C1)NC(=O)C2=CC(=CC=C2)N(C)C)NC(=O)C3=CC=C(C=C3)O
In short: as §1

[10] = compound: CC1=CC=C(C=C1)SC2=C3C=C(SC3=CN=C2)C(=O)N
In short: as §1

Measured: log2 fold change

KLC2 (UniProt Q9H0B6)
inactive: [1] 0.021 | [2] 0.01 | [3] 0.003 | [4] 0.008 | [5] -0.001 | [6] -0.045 | [7] -0.036 | [8] 0.012 | [9] 0.016 | [10] -0.012

MPZL1 (UniProt O95297)
Chain of UniProt O95297 (O95297 whole entry, looked up): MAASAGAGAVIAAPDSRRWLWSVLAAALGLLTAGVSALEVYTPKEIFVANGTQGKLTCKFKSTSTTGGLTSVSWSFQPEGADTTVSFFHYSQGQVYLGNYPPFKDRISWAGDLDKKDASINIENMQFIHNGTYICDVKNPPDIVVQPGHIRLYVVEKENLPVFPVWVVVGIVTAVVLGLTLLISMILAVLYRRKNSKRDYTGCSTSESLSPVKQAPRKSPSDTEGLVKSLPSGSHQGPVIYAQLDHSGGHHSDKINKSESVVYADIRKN
inactive: [1] 0.01 | [2] -0.008 | [3] -0.01 | [4] 0.022 | [5] -0.035 | [6] -0.006 | [7] 0.003 | [8] 0.02 | [9] -0.035 | [10] -0.036

LEPROT (UniProt O15243)
inactive: [1] 0.005 | [2] -0.273 | [3] -0.034 | [4] 0.054 | [5] 0.267 | [8] 0.181 | [9] 0.016 | [10] 0

KIF14 (UniProt Q15058)
inactive: [1] 0.086 | [2] 0.024 | [3] 0.002 | [4] 0.003 | [5] 0.017 | [6] 0.002 | [7] -0.011 | [8] 0.007 | [9] 0.041 | [10] -0.012

MRPL46 (UniProt Q9H2W6)
inactive: [1] -0.101 | [2] 0.018 | [3] 0.048 | [4] 0.026 | [5] -0.064 | [6] -0.002 | [7] 0.005 | [8] -0.002 | [9] 0.026 | [10] 0.021

L3HYPDH (UniProt Q96EM0)
Chain of UniProt Q96EM0 (Q96EM0 whole entry, looked up): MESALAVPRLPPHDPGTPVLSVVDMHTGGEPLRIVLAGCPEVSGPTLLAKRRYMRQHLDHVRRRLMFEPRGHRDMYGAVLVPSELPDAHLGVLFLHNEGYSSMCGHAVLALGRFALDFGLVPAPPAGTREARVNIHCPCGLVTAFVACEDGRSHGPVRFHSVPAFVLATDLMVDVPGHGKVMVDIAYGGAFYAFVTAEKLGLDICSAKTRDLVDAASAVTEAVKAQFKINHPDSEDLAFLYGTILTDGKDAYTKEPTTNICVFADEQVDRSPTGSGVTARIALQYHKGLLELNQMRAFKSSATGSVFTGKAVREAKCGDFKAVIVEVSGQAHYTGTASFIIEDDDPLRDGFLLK
inactive: [1] -0.004 | [2] 0.039 | [3] -0.021 | [4] -0.004 | [5] 0.004 | [6] -0.044 | [7] -0.001 | [8] 0.032 | [9] 0.018 | [10] -0.024

LIMK1 (UniProt P53667)
inactive: [2] -0.04 | [3] -0.125 | [4] -0.161 | [6] -0.067 | [7] 0.026 | [8] -0.085 | [9] 0.059 | [10] -0.148
active: [1] 0.546

MAPKAPK5 (UniProt Q8IW41)
Chain of UniProt Q8IW41 (Q8IW41 whole entry, looked up): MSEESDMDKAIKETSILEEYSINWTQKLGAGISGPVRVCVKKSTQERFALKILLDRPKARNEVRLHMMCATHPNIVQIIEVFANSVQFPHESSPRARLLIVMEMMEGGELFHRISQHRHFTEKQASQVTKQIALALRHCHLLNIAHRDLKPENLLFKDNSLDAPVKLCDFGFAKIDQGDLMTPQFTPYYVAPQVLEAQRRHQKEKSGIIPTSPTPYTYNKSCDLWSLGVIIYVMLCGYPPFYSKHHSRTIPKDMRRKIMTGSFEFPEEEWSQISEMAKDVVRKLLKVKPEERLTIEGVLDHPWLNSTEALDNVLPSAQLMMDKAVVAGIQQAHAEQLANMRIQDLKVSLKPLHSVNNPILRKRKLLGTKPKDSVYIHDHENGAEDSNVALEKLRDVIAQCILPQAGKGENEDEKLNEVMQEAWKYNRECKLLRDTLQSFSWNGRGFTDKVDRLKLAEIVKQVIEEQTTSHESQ
inactive: [1] -0.001 | [2] -0.008 | [3] -0.024 | [4] -0.012 | [5] 0 | [6] -0.057 | [7] -0.01 | [8] 0.034 | [9] 0.048 | [10] -0.066

MAP1S (UniProt Q66K74)
inactive: [1] -0.008 | [2] -0.026 | [3] 0.004 | [4] -0.041 | [5] -0.005 | [6] 0.011 | [7] -0.021 | [8] 0 | [9] 0.025 | [10] 0.006

LPIN1 isoform 7 (UniProt Q14693)
inactive: [1] 0.02 | [2] 0.07 | [3] 0.035 | [4] -0.025 | [5] -0.033 | [6] 0.066 | [7] 0.022 | [8] -0.016 | [9] 0.007 | [10] -0.009

MAP4K4 isoform 6 (UniProt O95819)
inactive: [1] 0.056 | [2] 0.001 | [3] -0.19 | [4] 0.027 | [5] -0.021 | [7] -0.127 | [9] 0.002 | [10] 0.037

LIMS1 isoform 3 (UniProt P48059)
inactive: [1] 0.003 | [2] 0.033 | [3] 0.003 | [4] 0.023 | [5] -0.036 | [6] -0.012 | [7] -0.01 | [8] 0.052 | [9] -0.023 | [10] -0.006

MINK1 (UniProt Q8N4C8)
inactive: [1] -0.003 | [2] 0.013 | [3] 0.042 | [4] -0.051 | [5] 0.119 | [6] -0.144 | [7] -0.03 | [8] -0.008 | [9] 0.013 | [10] 0.021

MAP11 (UniProt Q8WVR3)
inactive: [1] 0.064 | [2] 0.072 | [3] 0.037 | [4] -0.008 | [5] -0.005 | [6] 0.105 | [7] -0.063 | [8] 0.014 | [9] -0.031 | [10] 0.078

MRPL12 (UniProt P52815)
inactive: [1] 0.082 | [2] -0.05 | [3] 0.006 | [4] -0.013 | [5] -0.029 | [6] -0.042 | [7] 0 | [8] 0.026 | [9] 0.012 | [10] 0.076

MAP4K4 isoform 3 (UniProt O95819)
inactive: [1] -0.052 | [2] -0.021 | [3] -0.065 | [4] -0.002 | [5] 0.046 | [6] 0.067 | [7] -0.042 | [8] -0.022 | [9] 0.062 | [10] -0.056

LDAH isoform 2 (UniProt Q9H6V9)
inactive: [1] 0.015 | [2] 0.021 | [3] 0.029 | [4] 0.097 | [5] -0.018 | [6] 0.006 | [7] 0.029 | [8] 0.007 | [9] 0 | [10] 0.014

MAST2 (UniProt Q6P0Q8)
inactive: [1] 0.136 | [2] 0.054 | [3] 0.033 | [4] -0.084 | [5] 0.071 | [7] -0.157 | [8] 0.03 | [9] 0.031 | [10] -0.022

MAP2K2 (UniProt P36507)
inactive: [1] 0.239 | [3] -0.052 | [4] 0.173 | [5] -0.007 | [6] -0.009 | [7] -0.033 | [8] -0.017 | [9] 0.013 | [10] -0.014
active: [2] 0.443

MACROD1 (UniProt Q9BQ69)
inactive: [1] 0 | [2] 0.015 | [3] 0.098 | [4] -0.024 | [5] -0.008 | [6] 0.022 | [7] 0.017 | [8] -0.101 | [9] 0.064 | [10] 0.065

KSR1 (UniProt Q8IVT5)
Chain of UniProt Q8IVT5 (Q8IVT5 whole entry, looked up): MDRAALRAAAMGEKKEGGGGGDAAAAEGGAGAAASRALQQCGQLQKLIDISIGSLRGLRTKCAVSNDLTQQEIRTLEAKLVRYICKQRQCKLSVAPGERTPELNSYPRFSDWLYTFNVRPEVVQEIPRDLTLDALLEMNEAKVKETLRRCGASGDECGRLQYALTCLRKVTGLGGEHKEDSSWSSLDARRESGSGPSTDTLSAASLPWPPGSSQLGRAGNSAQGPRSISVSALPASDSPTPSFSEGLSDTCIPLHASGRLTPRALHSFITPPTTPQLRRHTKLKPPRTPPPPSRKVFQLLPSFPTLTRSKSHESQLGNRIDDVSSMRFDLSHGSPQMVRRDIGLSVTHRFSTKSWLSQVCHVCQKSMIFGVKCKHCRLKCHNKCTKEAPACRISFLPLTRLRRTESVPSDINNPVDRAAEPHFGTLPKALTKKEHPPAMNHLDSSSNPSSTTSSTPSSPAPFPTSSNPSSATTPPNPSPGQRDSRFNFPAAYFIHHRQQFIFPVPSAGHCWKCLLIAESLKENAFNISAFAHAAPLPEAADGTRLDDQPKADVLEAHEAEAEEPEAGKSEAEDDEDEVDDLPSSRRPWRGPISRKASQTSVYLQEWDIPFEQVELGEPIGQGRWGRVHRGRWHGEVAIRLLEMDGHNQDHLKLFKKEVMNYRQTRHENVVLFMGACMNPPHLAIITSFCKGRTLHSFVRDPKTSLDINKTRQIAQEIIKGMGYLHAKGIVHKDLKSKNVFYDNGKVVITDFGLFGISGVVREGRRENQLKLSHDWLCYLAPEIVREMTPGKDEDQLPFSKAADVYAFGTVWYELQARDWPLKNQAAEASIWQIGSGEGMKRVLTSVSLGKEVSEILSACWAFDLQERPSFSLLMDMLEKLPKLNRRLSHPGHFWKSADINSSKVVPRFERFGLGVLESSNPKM
inactive: [1] 0.021 | [2] -0.103 | [3] 0.054 | [4] 0.021 | [5] -0.025 | [6] -0.011 | [7] -0.032 | [8] 0.007 | [9] 0.019 | [10] -0.074

KIF11 (UniProt P52732)
inactive: [1] 0.005 | [2] -0.003 | [3] 0.029 | [4] 0.01 | [5] 0.007 | [6] 0.005 | [7] 0.01 | [8] -0.019 | [9] 0.014 | [10] 0.015

MBLAC2 (UniProt Q68D91)
inactive: [1] 0.05 | [2] -0.005 | [3] 0.069 | [4] 0.003 | [5] 0.035 | [6] 0.04 | [7] 0.037 | [8] -0.013 | [9] -0.044 | [10] -0.019

MANEA (UniProt Q5SRI9)
inactive: [1] 0 | [2] 0.038 | [3] 0.024 | [4] -0.1 | [5] 0.041 | [7] -0.009 | [8] 0.037 | [9] 0.114 | [10] 0.068

MED13L (UniProt Q71F56)
Chain of UniProt Q71F56 (Q71F56 whole entry, looked up): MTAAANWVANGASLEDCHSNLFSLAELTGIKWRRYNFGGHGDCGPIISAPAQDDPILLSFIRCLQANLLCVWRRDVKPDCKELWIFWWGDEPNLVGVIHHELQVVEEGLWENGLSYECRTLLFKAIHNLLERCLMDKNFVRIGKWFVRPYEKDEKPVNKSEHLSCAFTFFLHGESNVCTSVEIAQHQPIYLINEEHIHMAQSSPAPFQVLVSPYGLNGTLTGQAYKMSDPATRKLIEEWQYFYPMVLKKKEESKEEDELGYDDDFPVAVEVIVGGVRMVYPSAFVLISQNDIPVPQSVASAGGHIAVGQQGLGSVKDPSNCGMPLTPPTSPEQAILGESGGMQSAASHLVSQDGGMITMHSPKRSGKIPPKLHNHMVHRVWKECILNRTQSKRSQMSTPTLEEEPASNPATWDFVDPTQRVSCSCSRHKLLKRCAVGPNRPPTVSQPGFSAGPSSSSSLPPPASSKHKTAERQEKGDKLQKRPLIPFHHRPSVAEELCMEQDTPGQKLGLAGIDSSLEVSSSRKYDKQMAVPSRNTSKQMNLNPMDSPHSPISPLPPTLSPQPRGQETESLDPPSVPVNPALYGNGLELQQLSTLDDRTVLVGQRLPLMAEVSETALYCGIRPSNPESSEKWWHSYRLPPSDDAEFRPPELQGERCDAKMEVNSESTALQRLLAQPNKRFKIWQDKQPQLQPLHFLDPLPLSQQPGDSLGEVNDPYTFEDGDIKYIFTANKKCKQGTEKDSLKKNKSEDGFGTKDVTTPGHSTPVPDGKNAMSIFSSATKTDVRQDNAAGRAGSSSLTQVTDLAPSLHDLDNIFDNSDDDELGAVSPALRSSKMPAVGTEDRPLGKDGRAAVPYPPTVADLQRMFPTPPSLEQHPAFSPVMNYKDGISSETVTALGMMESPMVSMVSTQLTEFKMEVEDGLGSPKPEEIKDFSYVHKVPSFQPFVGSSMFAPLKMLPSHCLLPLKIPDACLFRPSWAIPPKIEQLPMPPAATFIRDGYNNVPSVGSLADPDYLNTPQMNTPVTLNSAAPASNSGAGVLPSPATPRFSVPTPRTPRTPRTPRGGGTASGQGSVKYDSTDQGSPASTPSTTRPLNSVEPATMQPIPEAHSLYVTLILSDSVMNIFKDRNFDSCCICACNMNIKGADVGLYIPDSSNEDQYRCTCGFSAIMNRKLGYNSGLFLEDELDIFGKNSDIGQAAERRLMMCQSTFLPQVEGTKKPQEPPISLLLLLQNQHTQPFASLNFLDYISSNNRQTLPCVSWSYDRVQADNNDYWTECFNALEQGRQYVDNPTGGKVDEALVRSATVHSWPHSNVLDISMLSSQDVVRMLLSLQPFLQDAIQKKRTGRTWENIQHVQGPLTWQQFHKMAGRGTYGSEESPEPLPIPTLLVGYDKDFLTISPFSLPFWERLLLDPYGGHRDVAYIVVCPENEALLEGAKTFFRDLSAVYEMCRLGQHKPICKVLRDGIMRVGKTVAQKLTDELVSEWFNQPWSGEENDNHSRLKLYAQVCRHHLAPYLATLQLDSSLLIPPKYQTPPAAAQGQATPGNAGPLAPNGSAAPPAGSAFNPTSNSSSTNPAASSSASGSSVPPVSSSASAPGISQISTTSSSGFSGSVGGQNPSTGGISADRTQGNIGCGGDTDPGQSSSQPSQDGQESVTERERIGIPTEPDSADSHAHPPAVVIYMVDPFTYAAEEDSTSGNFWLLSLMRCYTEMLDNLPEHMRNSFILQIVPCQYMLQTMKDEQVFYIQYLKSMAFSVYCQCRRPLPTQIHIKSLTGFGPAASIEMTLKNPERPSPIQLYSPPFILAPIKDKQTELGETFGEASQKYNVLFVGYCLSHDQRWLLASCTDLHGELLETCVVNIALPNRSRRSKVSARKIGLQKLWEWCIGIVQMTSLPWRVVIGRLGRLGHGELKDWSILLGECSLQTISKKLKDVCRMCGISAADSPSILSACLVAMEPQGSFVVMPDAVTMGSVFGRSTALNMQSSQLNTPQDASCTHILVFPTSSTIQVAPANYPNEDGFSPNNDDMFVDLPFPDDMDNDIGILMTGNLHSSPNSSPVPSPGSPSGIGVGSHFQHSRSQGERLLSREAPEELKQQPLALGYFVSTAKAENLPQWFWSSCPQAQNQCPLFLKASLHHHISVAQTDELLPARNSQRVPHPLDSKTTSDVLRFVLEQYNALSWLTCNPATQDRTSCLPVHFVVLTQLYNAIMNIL
inactive: [1] 0.047 | [2] -0.036 | [3] 0.014 | [4] -0.016 | [5] 0.005 | [6] -0.027 | [7] -0.036 | [8] 0.007 | [9] 0.015 | [10] -0.035

MICU2 (UniProt Q8IYU8)
inactive: [1] 0.036 | [2] -0.095 | [3] -0.019 | [4] -0.026 | [5] -0.016 | [6] -0.019 | [7] -0.004 | [8] 0.012 | [9] -0.018 | [10] 0.013

MARK3 (UniProt P27448)
inactive: [1] 0.03 | [2] -0.081 | [3] 0.028 | [4] -0.016 | [5] 0.041 | [6] 0.005 | [7] -0.009 | [8] 0.075 | [9] 0.016 | [10] 0

LZTR1 (UniProt Q8N653)
Chain of UniProt Q8N653 (Q8N653 whole entry, looked up): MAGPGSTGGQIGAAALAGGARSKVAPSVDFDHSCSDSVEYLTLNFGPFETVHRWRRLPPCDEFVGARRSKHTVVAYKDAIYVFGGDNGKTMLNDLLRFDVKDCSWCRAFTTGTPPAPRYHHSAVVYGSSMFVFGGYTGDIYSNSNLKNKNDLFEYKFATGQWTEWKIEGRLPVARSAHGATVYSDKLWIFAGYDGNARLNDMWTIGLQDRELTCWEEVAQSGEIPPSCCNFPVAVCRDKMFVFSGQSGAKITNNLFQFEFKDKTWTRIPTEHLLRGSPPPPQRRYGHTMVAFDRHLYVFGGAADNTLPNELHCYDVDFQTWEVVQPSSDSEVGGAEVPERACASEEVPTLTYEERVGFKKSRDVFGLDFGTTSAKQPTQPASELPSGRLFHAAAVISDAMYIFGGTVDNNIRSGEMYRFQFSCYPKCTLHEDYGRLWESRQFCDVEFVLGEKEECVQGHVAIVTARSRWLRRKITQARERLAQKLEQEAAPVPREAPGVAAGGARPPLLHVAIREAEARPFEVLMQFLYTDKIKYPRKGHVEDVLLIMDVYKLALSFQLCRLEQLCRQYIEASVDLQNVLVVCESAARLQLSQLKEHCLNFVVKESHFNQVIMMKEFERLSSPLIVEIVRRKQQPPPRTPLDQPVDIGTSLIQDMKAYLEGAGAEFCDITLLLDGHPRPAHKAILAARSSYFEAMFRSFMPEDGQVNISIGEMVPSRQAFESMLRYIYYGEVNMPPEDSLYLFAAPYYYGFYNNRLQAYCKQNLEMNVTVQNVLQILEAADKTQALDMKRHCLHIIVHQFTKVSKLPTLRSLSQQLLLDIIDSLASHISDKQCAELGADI
inactive: [1] -0.074 | [2] -0.441 | [3] -0.023 | [4] 0.102 | [5] 0.009 | [6] 0.048 | [7] -0.014 | [8] -0.001 | [9] 0.113 | [10] 0.041

LYSMD3 (UniProt Q7Z3D4)
inactive: [1] 0.098 | [2] -0.072 | [3] 0.003 | [4] -0.046 | [5] -0.045 | [6] -0.099 | [7] -0.003 | [8] 0.034 | [9] 0.005 | [10] -0.01

KNL1 (UniProt Q8NG31)
inactive: [1] 0.009 | [2] -0.014 | [3] 0.012 | [4] -0.032 | [5] 0.013 | [6] 0.012 | [7] -0.022 | [8] 0 | [9] 0.004 | [10] 0.012
